Measurements: publication PMC5913336, “True equilibrium measurement of transcription factor-DNA binding affinities using automated polarization microscopy”

The sequences below were run against T1, EcR (Drosophila melanogaster, UniProt P34021 251-348) (assay: FP; 33 mM phosphate pH 7.0, 90 mM NaCl, 0.01% Tween 20, 0.1 mM DTT, 0.5% agarose; room temperature). Details: tags: N-GST (pGEX-6P-1, kept); dsDNA, one strand shown.
T1 sequence: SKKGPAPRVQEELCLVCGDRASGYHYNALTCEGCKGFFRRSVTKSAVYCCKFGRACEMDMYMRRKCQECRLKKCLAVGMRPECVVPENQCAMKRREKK

| Sequence | binding signal | Kd [nM] |
| --- | --- | --- |
| GAAGGACCCCTAC | 10 Kd / Kd of best base at the position |  |
| GAACGACCCCTAC | 3.06 Kd / Kd of best base at the position |  |
| AAATGACCCCTAC | 1.94 Kd / Kd of best base at the position |  |
| GAATGACCGCTAC | 2.37 Kd / Kd of best base at the position |  |
| GAATGGCCCCTAC | 5.84 Kd / Kd of best base at the position |  |
| GAATGACCCCTAC |  | ~23.7 |
| GAAAGACCCCTAC | 8.21 Kd / Kd of best base at the position |  |
| GAATGATCCCTAC | 9.3 Kd / Kd of best base at the position |  |
| GAATGACCCCTAT | 1.25 Kd / Kd of best base at the position |  |
| GAATGACCCTTAC | 1.59 Kd / Kd of best base at the position |  |
| GAATCACCCCTAC | 9.57 Kd / Kd of best base at the position |  |
| GAATGACCCCGAC | 1.46 Kd / Kd of best base at the position |  |
| TAATGACCCCTAC | 1.83 Kd / Kd of best base at the position |  |
| GAATGACACCTAC | 4.55 Kd / Kd of best base at the position |  |
| GAATGACTCCTAC | 7.37 Kd / Kd of best base at the position |  |
| GGATGACCCCTAC | 1.78 Kd / Kd of best base at the position |  |
| GAATGACCCCTGC | 1.47 Kd / Kd of best base at the position |  |
| GAATGACCCCTAA | 1.25 Kd / Kd of best base at the position |  |
| GAATGACCCATAC | 2.6 Kd / Kd of best base at the position |  |
| GAATGAACCCTAC | 1.84 Kd / Kd of best base at the position |  |

| Sequence | binding signal | Kd [nM] |
| --- | --- | --- |
| GAATGACCCCAAC | 1.46 Kd / Kd of best base at the position |  |
| GAATGACCCCTAG | 1.29 Kd / Kd of best base at the position |  |
| GATTGACCCCTAC | 1.87 Kd / Kd of best base at the position |  |
| GAGTGACCCCTAC | 1.99 Kd / Kd of best base at the position |  |
| GAATGAGCCCTAC | 12.7 Kd / Kd of best base at the position |  |
| GAATGACCCCTCC | 1.29 Kd / Kd of best base at the position |  |
| GAATGACCCGTAC | 2.06 Kd / Kd of best base at the position |  |
| GAATGTCCCCTAC | 6.26 Kd / Kd of best base at the position |  |
| GTATGACCCCTAC | 1.76 Kd / Kd of best base at the position |  |
| GAATGACCCCCAC | 1.69 Kd / Kd of best base at the position |  |
| GAATGACCCCTTC | 1.34 Kd / Kd of best base at the position |  |
| GACTGACCCCTAC | 2.46 Kd / Kd of best base at the position |  |
| GAATTACCCCTAC | 11.6 Kd / Kd of best base at the position |  |
| GAATGCCCCCTAC | 3.38 Kd / Kd of best base at the position |  |
| CAATGACCCCTAC | 1.8 Kd / Kd of best base at the position |  |
| GAATGACGCCTAC | 19.5 Kd / Kd of best base at the position |  |
| GAATGACCACTAC | 5.04 Kd / Kd of best base at the position |  |
| GAATGACCTCTAC | 1.03 Kd / Kd of best base at the position |  |
| GAATAACCCCTAC | 3.47 Kd / Kd of best base at the position |  |
